Source: PubChem
An excerpt weighted towards active compounds, which were near 21% of everything screened.
CHX counter: Cycloheximide Counterscreen for Small Molecule Inhibitors of Shiga Toxin; cell reporter, cycloheximide protein synthesis inhibition counterscreen; max response, %; actives 12% (n = 300,000); AID 2314, 2010; in the data active means max response mostly above about 13%, no sharp cut-off; inactive means mostly below about 14%; further: read at 38.3 µM for the half of the compounds with a filed dose
Pf growth 96h: Primary qHTS for delayed death inhibitors of the malarial parasite plastid, 96 hour incubation; P. falciparum luciferase reporter growth, 96 h; Potency, µM (doses to about 28.7 µM), most hits filed as inhibitors; actives 6.9% (n = 320,000)
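Infected RBCs, 2% Hct / 0.05% parasitemia final; luciferase-reporter P. falciparum; cpd 96 h, 37 C, 5% CO2; luciferase detection reagent; luminescence.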
Shiga inhibitor: A qHTS for Small Molecule Inhibitors of Shiga Toxin; Vero cells, Shiga toxin protein synthesis inhibition reporter; inhibition, % at 38.7 µM; actives 9.2% (n = 290,000); AID 2315, 2010; in the data active means inhibition mostly above about 28%, no sharp cut-off; inactive means mostly below about 43%
Pf growth 48h: Primary qHTS for delayed death inhibitors of the malarial parasite plastid, 48 hour incubation; P. falciparum luciferase growth in erythrocytes, 48 h; Potency, µM (titrated, usually from 28.7 µM), actives largely listed as inhibitors; actives 5.9% (n = 310,000)
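Growth was read as firefly luciferase luminescence after a 48 h, 37 C, 5% CO2 exposure of compounds to reporter-bearing P. falciparum cultures (0.1% parasitemia, 2% hematocrit final) in Albumax-supplemented RPMI 1640.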
A number is an active result; - = inactive; ? = inconclusive; . = no result shown; [ ] = dose if it differs, or a comment. Unless noted, the call rests on the fitted dose curve; in most records, active means well fitted inhibition curve with a large enough effect; inconclusive means small, poorly fitted or top-dose-only effect, or another doubt; inactive means no such curve, though single readings can be large or run the other way.

SMILES	CHX counter	Pf growth 96h	Shiga inhibitor	Pf growth 48h
CC1=CC(=C2C=CC(=O)C=C2)C=C(C)N1C	-	1.9µM	-	7.4µM
CC(C)(C)c1cc(NS(=O)(=O)c2cccs2)no1	-	-	-	-
CCCC[C@]12Cc3c(ccc4ccccc34)C(O1)C1=C(O2)C(=O)c2ccccc2C1=O	-	-[5.75 µM]	-	1.5µM
CCc1ccc(C(=O)c2cncc(Br)c2)cc1	35	.	49	?
O=C(Nc1ccnn1C1CCN(Cc2cc3ccccc3[nH]2)CC1)C1CCOC1 (stereo not given)	-	5.2µM	-	-
CCc1ccc(/C(C)=N/NC(=O)c2ccccn2)cc1	21	?	-	-
CCOC(=O)Cn1c(=NC(=O)C2COc3ccccc3O2)sc2cc(S(N)(=O)=O)ccc21 (stereo not given)	-	?	-	-
CCNC(=O)CC1C(=O)N(c2ccccc2)C(=O)N1CCc1ccc(OC)c(OC)c1 (stereo not given)	-	-	-	.
O=C(NCc1n[nH]c(=S)n1-c1ccc(Br)cc1)c1ccc(S(=O)(=O)N2CCOCC2)cc1	-	?	-	-
O=C(CN1CCN(C(=O)C2CCCO2)CC1)Nc1ccc(Br)cc1 (stereo not given)	-	-	-	-
C/C(=N\Nc1nc(C(C)(C)C)cs1)c1ccc(O)cc1	53	?	121	?
O=C(Nc1ccc(F)cc1F)NC1CCCc2ccccc21 (stereo not given)	-	-	-	-
Cc1ccc(C2CC(c3ccccc3OC(F)F)Nc3ncnn32)cc1 (stereo not given)	-	.	-	12µM
CC(NC(=O)CCc1nnc(-c2ccccc2)o1)c1ccccc1 (stereo not given)	35	?	124	-
CC(=O)N1CCC(N(CCN2CCOCC2)C(=S)Nc2cc(C)ccc2C)CC1	-	?	-	-
CCCOc1ccc(/C=N/NC(=O)c2c(-c3ccccc3)noc2C)cc1OC	-	-	-	-
CC(NC(=O)c1ccc(NC(=O)c2ccco2)cc1)c1ccccc1 (stereo not given)	-	-	-	-
CC(C)(C)NC(=O)CSc1nc2ccc(Nc3nc(N4CCOCC4)nc(N4CCOCC4)n3)cc2s1	-	?	-	7.4µM
Cc1nn(Cc2ccccc2)c(C)c1C(=O)O	-	-	-	-
O=C(N/N=C/c1cccc2nccnc12)c1ccccc1O	19	?	37	?
C=CCc1ccc(OCCCCOc2ccc(C(=O)O)cc2)c(OC)c1	-	-	-	-
O=C(COc1cc2oc(=O)c3c(c2cc1Cl)CCC3)NCc1ccncc1	-	?	-	-
COc1cc(NC(=O)CSc2nc3[nH]c(=O)cc(O)c3s2)cc(OC)c1OC	.	-	.	-
O=C(CCS(=O)(=O)c1ccccc1)N1CCCc2ccccc21	19	-	57	-
Cc1oc(-c2cccs2)nc1CN1CCN(CC(C)C)C(CCO)C1 (stereo not given)	-	1.85µM	-	-
SMILES	CHX counter	Pf growth 96h	Shiga inhibitor	Pf growth 48h
NNC(=O)Cn1cnc2ccccc21	-	-	-	-
COc1ccc(-c2cn(Cc3ccc4ccccc4c3)nn2)cc1	-	-	-	-
CCOC(=O)c1cnc(-n2nc(C)cc2C)nc1NC1CCCCC1	-	-	-	1.65µM
COc1ccccc1-c1oc2ccccc2c1C#CCCO	.	?	.	-
CCOc1ccc2nc(N3CCC(C(=O)N4CCN(C(=O)c5ccco5)CC4)CC3)sc2c1	-	?	-	13µM
CN1CCN(c2ncnc3c2cnn3-c2ccc(Cl)cc2)CC1	42	-	66	.
CCOC(=O)c1cnn(-c2cccc(Cl)c2)c1N	34.4	-	60.8	-
CCOc1cc(C(=O)NCc2ccccc2)ccc1OCC(=O)N1CCOCC1	-	-	-	-
CCOC(=O)NC(=O)CSc1nnc(C2CC2)n1Cc1ccco1	-	-	-	-
COc1ccc(CNC(=O)C/C(C)=N/NC(=O)COc2ccccc2)cc1	-	-	-	-
COc1ccccc1CNC(=O)C1CC(c2ccccc2[N+](=O)[O-])=NO1 (stereo not given)	41	-	96	-
COc1ccc(OC)c(S(=O)(=O)Nc2ccc(-c3ccc4nncn4n3)cc2)c1	.	?	.	-
O=C(N/N=C/c1coc2ccccc2c1=O)c1cccc([N+](=O)[O-])c1	-	5.86µM	-	-
CC(C)n1nnc(-c2ccc(OCc3ccccc3F)cc2)n1	26	8.3µM	.	-
Cc1cccnc1NC(=S)Nc1ccc(Cl)c(Cl)c1	32.3	?	102.8	-
CCOC(=O)NC(O)C(Cl)(Cl)Cl (stereo not given)	.	-	.	-
S=C(Nc1ccc(Cc2ccncc2)cc1)Nc1cccc(Cl)c1	-	13µM	-	-
NC(=O)c1ccc(NCCc2ccccc2)c([N+](=O)[O-])c1	15.5	?	-	-
CN(C(=O)Cn1nnc(-c2ccccc2)n1)C1CCS(=O)(=O)C1 (stereo not given)	.	-	.	-
CSc1ccc(CN2CCN(C3CCCC3)C(CCO)C2)cc1 (stereo not given)	-	-	-	-
Cc1ccc(OCc2cc(C(=O)NCc3cn4ccccc4n3)no2)cc1C	20	?	37	-
CSc1ccccc1OCc1cc(C(=O)N2CCN(c3ncccn3)CC2)no1	-	?	-	?
COc1ccc2[nH]cc(CCNC(=O)c3ccccc3Cl)c2c1	-	-	-	-
CCN(CC)c1ccc(NC(=O)c2ccccc2Br)cc1S(=O)(=O)Nc1ccccc1OC	-	-	-	15µM
COc1ccc([C@@H](C)NC(=O)c2ccc3oc(C(C)C)nc3c2)cc1	50	0.66µM	74	-
Cn1c2ccc(F)cc2c2nnc(SCCN3CCOCC3)nc21	-	-	-	-
Cc1ccc(C(=O)CSc2n[nH]c(-c3ccco3)n2)cc1C	-	?	-	-
